# Compounds with a hit are over-represented: about 3.8% of the library has one in this group of screens.
# HepG2 tox-1: qHTS for Inhibitors of TGF-b: Cytotox Counterscreen | HepG2 CAGA-GFP viability, ATP luminescence, 18 h | 410,000 tested, 0.76% active | Potency, µM (titrated, usually from 46.1 µM), for inactives: at the highest dose activity change, negative = cytotoxicity, hits mostly cytotoxic
#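 HepG2 CAGA-GFP cells (1000/well, DMEM with 1% FBS) received compound, then TGF-beta at 500 pg/mL final, and were incubated 18 hours at 37 degrees C. Viability was read by CellTiter-Glo luminescence. Media-only wells were set as complete cell-killing and DMSO as no toxicity.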
# S2 tox: Viability Counterscreen for Primary qHTS for Inhibitors of ATXN expression; S2 cells (HEK-293 line with an ATXN2-luciferase reporter) viability, CellTiter-Fluor protease fluorescence, 24 h; Potency, µM (highest dose often 56.7 µM), usual class: cytotoxic; 400,000 tested, 0.49% active; note: nearly all actives have a fitted effect of over 40% in size
# TGFb SMAD3 inh: qHTS for Inhibitors of TGF-b | HepG2 CAGA-GFP TGF-b/SMAD3 reporter, GFP fluorescence, 18 h; TGF-beta stimulated, 500 pg/mL final | Potency, µM (highest dose often 46.1 µM), inactives show at the top dose activity, negative = inhibition, hits mostly inhibitors | 410,000 tested, 1.2% active | AID 588855, 2011; note: % is set by controls: 0 for no effect and ±100 for the full control effect; nearly all actives have a fitted effect of over 65% in size
#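 First, reporter cells (HEPG2 CAGA-GFP) rested 2 h at 37 degrees C. Next, compounds were pinned in and TGF-beta added to 500 pg/mL final. After 18 h, GFP was imaged per cell and summed per well.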
# ATXN2 expr inh: Primary qHTS for Inhibitors of ATXN expression | HEK-293 ATXN2-luciferase reporter, luminescence, 24 h | Potency, µM (series often up to 57 µM), for the others: top-dose activity change, negative = inhibition, usual class: inhibitors | 360,000 tested, 0.72% active; note: % is set by controls: 0 for no effect and ±100 for the full control effect; nearly all actives have a fitted effect of over 55% in size
#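 qHTS (up to 57 uM final) was run with 24 h compound exposure of reporter cells at 37 °C. Each well was multiplexed: SteadyGlo luminescence measured ATXN2-luciferase expression after a fluorogenic Gly-Phe-AFC viability readout (25 uM final).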
# A549 tox: Nrf2 qHTS screen for inhibitors: counterscreen for cytotoxicity | Potency, µM (titrated, usually from 46 µM), for inactives: at the highest dose activity change, negative = cytotoxicity, actives largely listed as inhibitors | A549 ARE-Fluc cells, CellTiter-Fluor viability, 18-24 h | 390,000 tested, 0.16% active; note: % is set by controls: 0 for no effect and ±100 for the full control effect
#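 Cytotoxicity counterscreen: CellTiter-Fluor fluorescence was measured in A549 ARE_Fluc cells after 18-24 h of compound exposure in a concentration series. The subsequent BugLite luminescent read reports ARE-luciferase activity.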
# Nrf2 block: Nrf2 qHTS screen for inhibitors. 360,000 tested, 2.1% active. A549 ARE-Fluc reporter, luciferase luminescence, 18-24 h. Potency, µM (top dose mostly 46 µM), for the others: at the highest dose activity change, negative = inhibition, usual class: inhibitors; note: % is set by controls: 0 for no effect and ±100 for the full control effect; nearly all actives have a fitted effect of over 60% in size
#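 Cells were seeded and rested 2 h, then exposed to compounds for 18-24 h. CellTiter-Fluor was read first as a viability measure. BugLite was added 15 min before the final luminescent read of ARE-luciferase activity in A549 cells.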
# TGFb CAGA inh: qHTS for Inhibitors of TGF-b: Confirmation of Cherry Picks. Potency, µM (titrated, usually from 46.1 µM), inactives show top-dose activity, negative = inhibition, usual class: inhibitors. HepG2 CAGA-GFP TGF-b reporter, GFP fluorescence, 18 h; cells stimulated with TGF-beta, 500 pg/mL. shares compounds with TGFb SMAD3 inh. 1,600 tested, 63% active; note: % is set by controls: 0 for no effect and ±100 for the full control effect; nearly all actives have a fitted effect of over 65% in size
# HepG2 tox-2: qHTS for Inhibitors of TGF-b: Cytotox Counterscreen for Cherry Picks. shares compounds with TGFb SMAD3 inh. HepG2 CAGA-GFP viability, ATP luminescence, 18 h; cells stimulated with TGF-beta, 500 pg/mL. Potency, µM (doses to about 46.1 µM), without a hit: at the top dose activity, negative = cytotoxicity, usual class: inhibitors. 1,600 tested, 27% active. AID 720535, 2013; note: % is set by controls: 0 for no effect and ±100 for the full control effect; nearly all actives have a fitted effect of over 70% in size
# CCL64 TGFb inh: qHTS for Inhibitors of TGF-b: CCL64 Cells Orthogonal Assay for Cherry Picks; shares compounds with TGFb SMAD3 inh; Potency, µM (series often up to 46.1 µM), inactives show at the highest dose activity, negative = inhibition, most hits filed as inhibitors; AID 720536, 2013; 1,600 tested, 41% active; CCL64 CAGA-GFP reporter, TGF-b stimulated, GFP fluorescence, 18 h; note: nearly all actives have a fitted effect of over 65% in size
# TGFb COP inh: qHTS for Inhibitors of TGF-b: Hit Validation in HepG2 Cells using COP promoter; shares compounds with TGFb SMAD3 inh; HepG2 COP-GFP TGF-b reporter, GFP fluorescence, 18 h; cells stimulated by added recombinant TGF-beta; AID 720537, 2013; 1,600 tested, 3% active; Potency, µM (top dose mostly 46.1 µM), without a hit: at the highest dose activity, negative = inhibition, actives largely listed as inhibitors; note: nearly all actives have a fitted effect of over 70% in size
# * marks the source's active call; other numbers are inactive results; i = inactive; ? = inconclusive; / = not tested or not shown; [ ] = another dose, or the depositor's remark. Calls come from the whole dose curve; as a rule, active = well fitted curve in the direction sought with a large enough effect; inconclusive = small, poorly fitted or top-dose-only effect, or another doubt; inactive = no such curve, though single readings can be large; an effect the other way counts as inactive or inconclusive. Potency is the fitted concentration of half-maximal effect.
SMILES,HepG2 tox-1,S2 tox,TGFb SMAD3 inh,ATXN2 expr inh,A549 tox,Nrf2 block,TGFb CAGA inh,HepG2 tox-2,CCL64 TGFb inh,TGFb COP inh
CCc1ccc(NC(=O)c2ccc3[nH]c(C)c(C)c3c2)cc1,1%,/,0%,/,12%,?,/,/,/,/
COc1cccc(C(C)(O)c2nc(-c3ccccc3C)cs2)c1 (stereo not given),-30%,i,?,0%,/,/,/,/,/,/
CCCCn1c(N)c(N(CCOC)C(=O)c2c(CC)noc2C)c(=O)[nH]c1=O,-7%,i,7%,/,10%,-5%,/,/,/,/
CCSc1nsc(NC(=O)Nc2cccc(F)c2)n1,-41%,?,7.1µM*,?,-12%,?,7.3µM*,6.5µM*,?,104%
COc1ccc(-c2[nH]ncc2CN2CCC(O)(c3ccc(Cl)cc3)CC2)cc1,-29%,i,6.3µM*,-38%,-17%,?,?,?,9.2µM*,87%
Cc1ccc(C(C)C)cc1NC(=O)Nc1ccc([N+](=O)[O-])cc1,-82%,?,7.9µM*,/,?,21µM*,?,?,18µM*,89%
COc1cc(OC)cc(-c2c(-c3cccs3)c3cc(-c4cnc(OC)nc4)ccc3n2C)c1,-16%,i,?,0%,2%,-22%,?,-3%,-11%,-18%
CCOc1ccc(C(=O)c2cc([N+](=O)[O-])ccc2N2CCOCC2)cc1,-32%,i,1.1µM*,5%,-17%,20%,?,-3%,0.73µM*,1%
CC(=O)Nc1cccc(-c2csc(Nc3ccc(Cl)cn3)n2)c1,-36%,?,?,/,-11%,-11%,/,/,/,/
N#CC(c1cccc(Cl)c1)c1ccc2c(C(F)(F)F)cc(C(F)(F)F)nc2n1 (stereo not given),-49%,5.6µM*,1.3µM*,2.5µM*,6.5µM*,/,0.37µM*,1.3µM*,1.2µM*,15%
CC(=O)/C(N=Nc1cccc(C(F)(F)F)c1)=C(\C)O,3%,i,6%,-5%,3%,10%,/,/,/,/

# Screening data deposited in PubChem BioAssay by National Center for Advancing Translational Sciences (NCATS).
